Assay outcomes deposited in PubChem by National Center for Advancing Translational Sciences (NCATS).
A selection: hits, their analogues and other compounds. The true share with any hit is near 18%.
TDP1 inh: qHTS Assay for Inhibitors of Tyrosyl-DNA Phosphodiesterase (TDP1); Tyrosyl-DNA phosphodiesterase 1 (Homo sapiens), Q9NUW8; recombinant TDP1, AlphaScreen DNA substrate cleavage; Potency, µM (titrated, usually from 130 µM), without a hit: at the highest dose activity change, negative = inhibition, usual class: inhibitors; hit rate 0.28% among 350,000; further: potency means the concentration at half of the fitted maximal effect; nearly all actives have a fitted effect of over 40% in size
Target sequence (Q9NUW8 whole entry, looked up): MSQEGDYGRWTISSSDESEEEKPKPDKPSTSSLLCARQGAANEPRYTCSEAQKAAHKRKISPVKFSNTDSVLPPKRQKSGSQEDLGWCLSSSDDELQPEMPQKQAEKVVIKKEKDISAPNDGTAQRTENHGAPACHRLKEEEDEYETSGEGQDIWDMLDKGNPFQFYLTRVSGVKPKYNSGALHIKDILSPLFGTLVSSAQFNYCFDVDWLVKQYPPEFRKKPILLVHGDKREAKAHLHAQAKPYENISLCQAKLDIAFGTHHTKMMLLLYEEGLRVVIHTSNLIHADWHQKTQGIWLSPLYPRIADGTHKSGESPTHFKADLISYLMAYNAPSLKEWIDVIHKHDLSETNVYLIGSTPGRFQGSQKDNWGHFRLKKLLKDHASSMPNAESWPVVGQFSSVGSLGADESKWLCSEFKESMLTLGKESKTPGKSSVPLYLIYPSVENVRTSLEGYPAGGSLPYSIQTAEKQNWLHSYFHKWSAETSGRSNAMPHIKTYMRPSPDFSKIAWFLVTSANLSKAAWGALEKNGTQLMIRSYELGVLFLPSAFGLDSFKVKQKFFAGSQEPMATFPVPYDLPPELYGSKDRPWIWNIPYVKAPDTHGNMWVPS
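AlphaScreen read-out: signal falls as enzyme removes the 3' tyrosine-FITC from a 5'-biotinylated DNA oligo (15 nM, 5 min, RT). Enzyme was E. coli-made recombinant Tdp1 at 1 nM, exposed to compound for 15 min beforehand; beads 10 ug/ml, 10 min.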
Six1-Eya2 blk: qHTS Assay for Inhibitors of the Six1/Eya2 Interaction; Homeobox protein SIX1 (Homo sapiens) + Protein phosphatase EYA2 (Homo sapiens), …; AlphaScreen GST-Six1/His-Eya2 binding, biochemical; active compounds read low; activity change, % (test concentration not listed); hit rate 0.56% among 360,000; AID 651725, 2012; in the data active means activity change below about -65%; inconclusive means mostly about -30% to -63%
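Compounds are tested against tagged Six1 and Eya2 proteins bridged by glutathione donor and nickel acceptor beads; after a one-hour incubation at 37 °C without light, AlphaScreen emission is recorded.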
CtBP-E1A inh: qHTS Assay for Inhibitors of the CtBP/E1A Interaction | CtBP / adenovirus E1A interaction (AlphaScreen) | AlphaScreen GST-E1A/His-CtBP binding, 1536-well; active compounds read low | activity change, % (test concentration not listed) | hit rate 0.49% among 340,000 | AID 651724, 2012; in the data active means activity change below about -65%; inconclusive means mostly about -30% to -63%
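AlphaScreen with 125 nM GST-E1A and 125 nM His-CtBP (5X stocks) in Tris pH 8.0, 300 mM NaCl, BSA, Tween 20, TCEP. Compounds preincubated 2 h at 37 deg C, then glutathione donor/nickel acceptor beads added for 1 h at 37 deg C in dark.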
IL-1B inflam inh: qHTS for Inhibitors of Inflammasome Signaling: IL-1-beta AlphaLISA Primary Screen. THP-1 LPS/ATP IL-1B secretion, AlphaLISA, 16 h; active compounds read low. activity change, % at 57.5 µM. hit rate 4.7% among 360,000; in the data active means activity change below about -50%; inconclusive means mostly about -30% to -49%
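THP-1 cells pretreated 1 hr with compounds (up to 57.5 uM final), then stimulated with LPS (250 ng/mL final) plus ATP (1.25 mM final); secreted IL-1B measured by AlphaLISA after 16 hr, decreased signal indicating inhibition.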
TDP1 cell CPT: qHTS for Inhibitors of human tyrosyl-DNA phosphodiesterase 1 (TDP1): qHTS in cells in presence of CPT; chicken DT40 Tdp1-/-;hTDP1 cells + 20 nM CPT, ATP luminescence, 48 h; Potency, µM (titrated, usually from 46.2 µM), for inactives: at the top dose activity change, negative = growth inhibition, most hits filed as inhibitors; hit rate 12% among 420,000; AID 686979, 2013; further: potency means the concentration at half of the fitted maximal effect; nearly all actives have a fitted effect of over 55% in size
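Cell growth measured by CellTiter-Glo luminescence after a minimum 48 h, 37 C compound exposure with 20 nM CPT in Tdp1-knockout DT40 cells stably expressing hTDP1, seeded 400/well; qHTS titration format.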
DT40 TDP1 no CPT: qHTS for Inhibitors of human tyrosyl-DNA phosphodiesterase 1 (TDP1): qHTS in cells in absence of CPT; DT40 Tdp1-/- hTDP1 cells, no CPT, ATP luminescence, 48 h; Potency, µM (highest dose often 46.2 µM), inactives show at the top dose activity change, negative = growth inhibition, most hits filed as inhibitors; AID 686978, 2013; hit rate 15% among 420,000; further: potency means the concentration at half of the fitted maximal effect; nearly all actives have a fitted effect of over 55% in size
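Chicken DT40 Tdp1-/- cells complemented with human TDP1, screened without camptothecin (DMSO vehicle only), 400 cells/well. Compounds pin-transferred, cells incubated at 37 °C for at least 48 hr. Growth read as ATP-dependent luminescence (CellTiter-Glo, 30 min at RT).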
Starred values were filed as active, the others as inactive; ? = inconclusive; / = not tested or not shown; [ ] = another dose, or the depositor's remark. Unless noted, the call rests on the fitted dose curve; in most records, active means well fitted curve in the direction sought with a large enough effect; inconclusive means small, poorly fitted or top-dose-only effect, or another doubt; inactive means no such curve, though single readings can be large; an effect the other way counts as inactive or inconclusive. On the % scale 0 is the no-effect control and ±100 the full control effect.

SMILES	TDP1 inh	Six1-Eya2 blk	CtBP-E1A inh	IL-1B inflam inh	TDP1 cell CPT	DT40 TDP1 no CPT
CN(C)CCCN(C(=O)c1ccc(S(=O)(=O)N(C)Cc2ccccc2)cc1)c1nc2cc3c(cc2s1)OCO3	12.0%	?	-28.6	-51.4*	-72.3%	16.4µM*
Cc1cccc(NS(=O)(=O)c2ccc(C)c(C(=O)NCCCN3CCOCC3)c2)c1	-4.1%	-3.5	-18.1	0.0	-9.7%	-6.7%
CCOC(=O)N1CCN(C(=O)CSc2ccc3nnc(-c4cccnc4)n3n2)CC1	1.2%	2.5	0.0	-27.8	?	18.4µM*
COc1cccc(C2C(C(=O)OC(C)C)=C(C)N=c3s/c(=C\c4ccc(C(=O)O)cc4)c(=O)n32)c1 (stereo not drawn)	-6.3%	-14.5	-10.2	-7.5	-20.5%	18.4µM*
Cc1ccc(S(=O)(=O)N(C)CCCN(C)c2nc(-c3cccs3)nc3ccccc23)cc1	0.2%	/	/	/	15.8µM*	11.2µM*
COC(=O)[C@@H]1C[C@@]2(O)[C@H](O)[C@H](O)[C@H](O)C[C@H]2N1Cc1ccc(N2CCN(C)CC2)cc1	6.9%	/	/	/	/	/
COc1ccc(N(C(=O)c2cccc(C)c2)S(=O)(=O)c2ccc(C)cc2)cc1	-3.1%[12.3 µM]	/	/	/	18.4µM*	?
Cc1c(Cl)cccc1Nc1nc(NCCO)c2ccccc2n1	4.9%	0.6	-3.9	-108.3*	?	?
O=C(COC(=O)c1cc([N+](=O)[O-])ccc1N1CCCC1)Nc1ccccc1OC(F)F	2.0%[0.505 µM]	-19.2	-3.0	-4.2	?	16.4µM*
O=C(OCC(=O)N1CCC(Cc2ccccc2)CC1)c1ccccc1O	-4.2%	2.9	3.4	-8.3	?	29.1µM*
CN(c1ccc(C(=O)Nc2ccc3c(c2)OCCO3)cc1)S(C)(=O)=O	0.5%	-1.0	-0.6	-4.5	-14.3%	-8.7%
COc1ccc(S(=O)(=O)N2CCC(C(=O)NC3CC3)CC2)cc1Cl	0.0%	7.3	6.3	9.1	-13.8%	?
CCCN(CC(=O)Nc1ccccc1OC)C(=O)c1cnc(Cl)c(Cl)c1	5.3%	1.6	5.6	18.1	-27.5%	?
Cc1cc(OCCOCCN2CCCC2)ccc1C(C)C	-2.8%	0.0	0.6	6.6	?	?
Cc1ccc(C2=Nc3ccccc3NC(c3ccncc3)=N2)cc1	4.7%	/	/	/	?	13µM*
O=C(O)/C(=C\c1ccc2ccccc2c1)c1cccc2ccccc12	/	-1.9	/	-0.7	-8.5%	-12.7%
COc1cccc(CN(C)C(=O)CNC(=O)c2ccc(-c3ccccc3)cc2)c1OC	-6.5%	-3.3	2.0	-63.2*	?	?
C#CCn1cc2c(c1-c1ccccc1)c(=O)n(C)c(=O)n2C	/	1.7	-2.3	16.8	16.4µM*	20.6µM*
CCOc1ccc(C(=O)C[n+]2cccc3cc(C)ccc32)cc1	/	3.6	-0.1	?	?	?
CC(C)CC1OC(C)CC2=C1C(=O)OC(C)(C)O2 (stereo not drawn)	/	4.9	4.6	71.8	-23.6%	-28.9%
CCCN1C(=O)/C(=C/c2c(N3CCNC(=O)C3CC(=O)OCC)nc3c(C)cccn3c2=O)SC1=S (stereo not drawn)	/	-16.8	5.7	14.8	18.4µM*	16.4µM*
CC(C)Cc1nc2oc3c(NCC(C)O)ncnc3c2c2c1CCCC2 (stereo not drawn)	/	-0.1	-19.4	0.0	?	14.6µM*
C=CCn1c(SCC(N)=O)nc2ccccc2c1=O	-8.6%	/	/	/	-10.8%	-27.4%
CCC(=O)OCC(=O)[C@@]1(OC(=O)CC)[C@@H](C)C[C@H]2[C@@H]3CCC4=CC(=O)C=C[C@]4(C)[C@@]3(Cl)[C@@H](O)C[C@@]21C	/	3.0	-0.9	-58.5*	23.7µM*	16.4µM*
COC(Cc1ccccc1N1CCCC1=O)OC	/	2.2	4.9	1.5	0.4%	-3.7%
SMILES	TDP1 inh	Six1-Eya2 blk	CtBP-E1A inh	IL-1B inflam inh	TDP1 cell CPT	DT40 TDP1 no CPT
O=c1cc(O)nc(SCc2ccc(Cl)cc2)[nH]1	-2.8%	-6.1	-15.7	5.2	0.8%	-1.0%
Cc1ccnc(NC(=O)COc2ccccc2[N+](=O)[O-])c1	0.6%	/	/	/	/	/
CCOC(=O)N1CCC(NC(=O)c2ccc3c(c2)N(Cc2ccccc2)CCS3)CC1	-5.9%	-16.3	-8.4	32.5	18.4µM*	14.6µM*
O=C(NC1CCCC1)C(c1cccnc1)N(C(=O)c1csnn1)C1CCCC1 (stereo not drawn)	-2.2%	4.2	-5.0	3.5	11.7%	4.1%
CCN(CC)CCNC(=O)c1cc2c(-c3ccc(Cl)cc3)nn(C)c2s1	0.0%	?	?	-89.8*	?	?
CCOC(=O)C1(C)NC(c2ccc(OC)c(OC)c2)C2C(=O)N(c3cccc(C(C)=O)c3)C(=O)C21 (stereo not drawn)	/	6.6	-24.4	5.1	1.7%	-28.2%
O=C(c1ccc(Cl)cc1)c1c[nH]c(C(=O)NNc2cccc(Cl)n2)c1	5.8%	6.6	-8.9	-13.8	-43.3%	?
CCC(C)NC(=O)c1ccc2nc(-c3ccco3)c(-c3ccco3)nc2c1 (stereo not drawn)	/	/	/	/	15.8µM*	12.6µM*
OCc1ccnc2c(O)cccc12	2.9%	-89.2*	-92.2*	14.9	?	?
O=C(c1ccccc1)N(CCCn1ccnc1)C(c1ccccc1)c1nc2ccccc2[nH]1 (stereo not drawn)	/	8.8	2.2	4.2	13.4%	-17.6%
N#CC1(NC(=O)CSc2nnc(-c3ccccc3F)n2N)CCCCC1	0.3%	-3.0	7.4	-8.0	-0.3%	-15.6%
COc1ccc(CNC[C@@H](CCCCN(C)Cc2ccc(OC)cc2)N2C[C@H](c3ccccc3)N(CCc3ccc(Cl)c(Cl)c3)C(=O)C2=O)cc1	6.4%	-17.4	-19.8	?	?	4.11µM*
CCC(C)c1ccccc1NC(=O)COC(=O)c1ccc(N2CCCC2)c([N+](=O)[O-])c1 (stereo not drawn)	-1.1%	-14.9	-7.2	19.2	20.6µM*	?
Cc1ccc2nc(-c3ccccc3)c(Cc3cccc(Cl)c3)n2c1	/	-5.0	-7.5	-5.3	20.6µM*	18.4µM*
COc1ccc(NC(=O)c2nc[nH]c2C(=O)N2CCN(c3ccccc3)CC2)cc1	6.2%	2.8	3.0	-12.3	-25.7%	?
O=C(COc1ccc(F)cc1)N(Cc1cccc(Br)c1)C1CCS(=O)(=O)C1 (stereo not drawn)	4.2%	5.0	11.1	0.0	?	?
CCOC(=O)C(Cc1ccc(O)cc1)NC(=O)c1cc2c(cn1)[nH]c1ccccc12 (stereo not drawn)	/	1.4	3.0	-6.1	-22.0%	-16.3%
COc1ccc(N(Cc2cccs2)C(=O)COc2ccc([N+](=O)[O-])cc2)cc1	1.6%	/	/	/	?	25.9µM*
